Laboratory results from the supplement of paper PMC3334620.
Whole data set: some 33,000 sequences, median “E-score (-0.5 to 0.5)” near -8e-05, cut for the highest 2% near 0.23. For the sample, the highest values were picked, then their nearest neighbours and some sequences at random.

Each sequence was assayed against T1, Nrg2 (UniProt P38082) (assay: PBM E-score (8-mer binding enrichment) (E-score (-0.5 to 0.5)); higher = stronger / more preferred TF binding). Details: protein concentration: 100 nM; construct: GST-full length.
T1 sequence: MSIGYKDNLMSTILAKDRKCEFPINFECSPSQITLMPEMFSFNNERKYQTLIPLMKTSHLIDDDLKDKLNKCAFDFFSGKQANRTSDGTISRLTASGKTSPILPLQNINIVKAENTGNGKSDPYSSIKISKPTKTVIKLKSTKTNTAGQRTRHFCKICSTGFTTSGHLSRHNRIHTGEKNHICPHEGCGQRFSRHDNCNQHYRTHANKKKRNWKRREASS
Description: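 Universal 'all 10-mer' protein binding microarrays (Agilent AMADID 015681) probed with GST-tagged S. cerevisiae TFs (full-length or DBD) made by in vitro transcription/translation (PURExpress), about 100-200 nM. Bound TF was detected with fluorescent anti-GST. Each ungapped 8-mer (which stands for itself and its reverse complement) is scored by the PBM enrichment score (E-score), a modified Wilcoxon-Mann-Whitney statistic from -0.5 to +0.5, computed with the Universal PBM Analysis Suite. Scale: above 0.35 generally sequence-specific binding.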
CAAACGCG was tested, and the “PBM E-score” value was 0.0917.
For TATATAAA, the “PBM E-score” value was 0.2.
In the case of GACAGCGA, the “PBM E-score” value is reported as -0.131.
For GTATATTA, the “PBM E-score” value was 0.107.
For AGATCTAT, the “PBM E-score” value was -0.0448.
In the case of AATCGTTC, the “PBM E-score” value is reported as 0.0566.
For ATATTCAA, the “PBM E-score” value was 0.244.
In the case of GAAATATA, the “PBM E-score” value is reported as 0.256.
With AGATTATA the “PBM E-score” value was 0.0559.
With CAATATTA the “PBM E-score” value was 0.154.
GGCGAACA was tested, and the “PBM E-score” value was -0.00418.
ACGGTCCA was tested, and the “PBM E-score” value was -0.162.
CACTACTG was tested, and the “PBM E-score” value was 0.077.
For AAGCTTCC, the “PBM E-score” value was -0.206.
With CAGAGACG the “PBM E-score” value was 0.0459.
For CCCAGCAA, the “PBM E-score” value was 0.0725.
For GGAGGCAA, the “PBM E-score” value was -0.141.
In the case of ACAGAGCA, the “PBM E-score” value is reported as 0.0833.
AGGACCCA was tested, and the “PBM E-score” value was -0.179.
With CACCCTGC the “PBM E-score” value was 0.191.
For ACCCTTAA, the “PBM E-score” value was 0.152.
CATACTAG was tested, and the “PBM E-score” value was 0.248.
In the case of ATTCTTTA, the “PBM E-score” value is reported as -0.0742.
In the case of CAGGGACA, the “PBM E-score” value is reported as 0.371.
With CAAGACCG the “PBM E-score” value was -0.00525.
For ACTACAGC, the “PBM E-score” value was -0.271.
In the case of GGACGCCA, the “PBM E-score” value is reported as -0.149.
With TATTAATA the “PBM E-score” value was 0.152.
With CACTAATA the “PBM E-score” value was 0.133.
In the case of ACCCTTAG, the “PBM E-score” value is reported as 0.123.
In the case of TACCCCAA, the “PBM E-score” value is reported as 0.247.
For ATGGTGGA, the “PBM E-score” value was -0.0629.
In the case of CCTCGAGC, the “PBM E-score” value is reported as 0.267.
With AGCAGTGA the “PBM E-score” value was 0.234.
With AAATATAT the “PBM E-score” value was 0.257.
For CAATTGCA, the “PBM E-score” value was -0.0952.
With GACAGACC the “PBM E-score” value was 0.0299.
In the case of ATCGAGCG, the “PBM E-score” value is reported as 0.229.
For AAGGGTCC, the “PBM E-score” value was 0.439.
For CAGACAAC, the “PBM E-score” value was 0.178.
In the case of CAAGAGAA, the “PBM E-score” value is reported as 0.232.
With GTTAGTTA the “PBM E-score” value was 0.0784.
In the case of CACATAAG, the “PBM E-score” value is reported as 0.0356.
AGCCTGTG was tested, and the “PBM E-score” value was -0.118.
In the case of AAATTTCC, the “PBM E-score” value is reported as 0.113.
With GATATATC the “PBM E-score” value was 0.0168.
ACCCTAGA was tested, and the “PBM E-score” value was 0.284.
CGCATTCA was tested, and the “PBM E-score” value was 0.0356.
In the case of TCGGTCAA, the “PBM E-score” value is reported as 0.0158.
With AACCGCCG the “PBM E-score” value was -0.0452.
CCATGCAA was tested, and the “PBM E-score” value was 0.247.
In the case of CACCATGA, the “PBM E-score” value is reported as -0.00138.
GACAACTA was tested, and the “PBM E-score” value was 0.158.
For GAGATACA, the “PBM E-score” value was 0.296.
With TAGAGATA the “PBM E-score” value was 0.0396.
With CTAAACCA the “PBM E-score” value was -0.179.
For CCCCTAGA, the “PBM E-score” value was 0.117.
In the case of ATATACAA, the “PBM E-score” value is reported as 0.237.
For AACAAATT, the “PBM E-score” value was 0.251.
In the case of TACAAATA, the “PBM E-score” value is reported as 0.0774.
With AGCAAACA the “PBM E-score” value was 0.0834.
With CAGGGTCC the “PBM E-score” value was 0.446.
In the case of GCGCGATA, the “PBM E-score” value is reported as 0.254.
CGACCCTA was tested, and the “PBM E-score” value was 0.109.
For CAGAGTCC, the “PBM E-score” value was 0.0801.
For AGGGCCCG, the “PBM E-score” value was 0.0729.
AAAACGGC was tested, and the “PBM E-score” value was 0.112.
With CCCTGCCC the “PBM E-score” value was -0.1.
With ACAACGGA the “PBM E-score” value was 0.242.
For GTCCCACA, the “PBM E-score” value was 0.0612.
With ACGCGATC the “PBM E-score” value was 0.146.
For GCAATAGC, the “PBM E-score” value was 0.133.
With AGCCTGTA the “PBM E-score” value was -0.126.
With GACAGACA the “PBM E-score” value was 0.248.
With CGTCGCCC the “PBM E-score” value was -0.282.
For ATATAGTA, the “PBM E-score” value was 0.155.
In the case of TTATTCAA, the “PBM E-score” value is reported as 0.029.
GTCCCGTA was tested, and the “PBM E-score” value was -0.111.
ATTTGTTA was tested, and the “PBM E-score” value was 0.113.
GATCCAGA was tested, and the “PBM E-score” value was 0.187.
With GACTCGGA the “PBM E-score” value was -0.226.
For CAGTATGA, the “PBM E-score” value was 0.178.
For AAAGAACG, the “PBM E-score” value was 0.0453.
With AATATTAC the “PBM E-score” value was 0.14.
For GTTAACAA, the “PBM E-score” value was 0.254.
With ATGTCCGG the “PBM E-score” value was 0.0983.
CCCTGAAC was tested, and the “PBM E-score” value was 0.282.
For GCCACGGA, the “PBM E-score” value was -0.0858.
For AAGGGCCG, the “PBM E-score” value was -0.0822.
CATTAAAG was tested, and the “PBM E-score” value was 0.119.
In the case of AAGGGGTG, the “PBM E-score” value is reported as -0.00477.
For CTACTGAG, the “PBM E-score” value was -0.00592.
With ATCGTGCG the “PBM E-score” value was 0.272.
For ATGCGACA, the “PBM E-score” value was 0.0603.
With GAACACTA the “PBM E-score” value was 0.0307.
CGAATCAA was tested, and the “PBM E-score” value was 0.22.
AATCATAT was tested, and the “PBM E-score” value was 0.0761.
In the case of GCCTGAGA, the “PBM E-score” value is reported as -0.0991.
AGGCTTCC was tested, and the “PBM E-score” value was 0.0147.
With CAAGGGTG the “PBM E-score” value was 0.0522.
CGGCATTA was tested, and the “PBM E-score” value was 0.0976.
With ATATATAC the “PBM E-score” value was 0.329.
For GATGAACC, the “PBM E-score” value was -0.0336.
In the case of GCAAGAAC, the “PBM E-score” value is reported as 0.188.
TACAAACA was tested, and the “PBM E-score” value was 0.243.
In the case of GGCCTAAC, the “PBM E-score” value is reported as 0.0899.
With CAAATAGA the “PBM E-score” value was 0.296.
CATTTTCC was tested, and the “PBM E-score” value was 0.0879.
For GCCGCAAA, the “PBM E-score” value was 0.157.
For CGCATATA, the “PBM E-score” value was 0.0344.
ACTCCTCA was tested, and the “PBM E-score” value was -0.24.
With GGCATGCA the “PBM E-score” value was -0.113.
With ACTTGTAA the “PBM E-score” value was -0.0121.
For TCCGGTAA, the “PBM E-score” value was -0.0902.
In the case of ACGAATAG, the “PBM E-score” value is reported as 0.0297.
With CCGCAGAG the “PBM E-score” value was -0.193.
For GCGGGTCC, the “PBM E-score” value was -0.0518.
For AGATTTGG, the “PBM E-score” value was -0.144.
GGCGGGCA was tested, and the “PBM E-score” value was -0.0772.
With ACCGCAAG the “PBM E-score” value was 0.00329.
CGGCTATA was tested, and the “PBM E-score” value was -0.0676.
With AGTAATAT the “PBM E-score” value was 0.137.
CGAAGCGC was tested, and the “PBM E-score” value was -0.0339.
With CGCACAAG the “PBM E-score” value was 0.0299.
In the case of CATATCGA, the “PBM E-score” value is reported as 0.118.
For ACCCCTGG, the “PBM E-score” value was 0.0828.
With CAACAGGG the “PBM E-score” value was 0.312.
For GGATTCGA, the “PBM E-score” value was -0.0125.
With AAGGGCCT the “PBM E-score” value was 0.0464.
In the case of ATATAACA, the “PBM E-score” value is reported as 0.078.
ACTACTAC was tested, and the “PBM E-score” value was 0.0486.
With AGTGCAAA the “PBM E-score” value was 0.258.
In the case of ATTGCACC, the “PBM E-score” value is reported as 0.0876.
With ATCCCTGC the “PBM E-score” value was 0.157.
AAGTGAGC was tested, and the “PBM E-score” value was -0.0445.
AATTAGTC was tested, and the “PBM E-score” value was 0.107.
In the case of AGCTAGCC, the “PBM E-score” value is reported as -0.0348.
AAAAATAT was tested, and the “PBM E-score” value was 0.101.
In the case of GCTCGAGA, the “PBM E-score” value is reported as -0.131.
With ACCTATAC the “PBM E-score” value was -0.044.
In the case of ATATGGCA, the “PBM E-score” value is reported as 0.00508.
For ACGCGACC, the “PBM E-score” value was -0.0575.
With ATACTCGA the “PBM E-score” value was 0.0646.
For ATCTCAAT, the “PBM E-score” value was 0.0327.
For TATATACA, the “PBM E-score” value was 0.207.
For GGAGTGAC, the “PBM E-score” value was 0.102.
In the case of CGAGATAG, the “PBM E-score” value is reported as 0.0116.
In the case of AATACAAA, the “PBM E-score” value is reported as 0.269.
For TATTTCCA, the “PBM E-score” value was 0.0167.
CCGGGCGA was tested, and the “PBM E-score” value was -0.0266.
In the case of GAATCCTC, the “PBM E-score” value is reported as -0.1.
ATTCCACC was tested, and the “PBM E-score” value was 0.0335.
For AATTGGGC, the “PBM E-score” value was -0.0483.
With GAATGATC the “PBM E-score” value was -0.0614.
With ACTCGAGC the “PBM E-score” value was 0.073.
GTTATAAA was tested, and the “PBM E-score” value was 0.0259.
For CCAACTAA, the “PBM E-score” value was 0.0905.
GGAAGCAA was tested, and the “PBM E-score” value was -0.0162.
For GAGGGCAC, the “PBM E-score” value was -0.111.
For ATCCCGCG, the “PBM E-score” value was 0.294.
For CGCACAAA, the “PBM E-score” value was 0.257.
With AGCCTGGG the “PBM E-score” value was -0.159.
With CATCATTA the “PBM E-score” value was 0.231.
For GATACTGA, the “PBM E-score” value was 0.0997.
For CTAGTTGA, the “PBM E-score” value was 0.128.
For GCAGCTGA, the “PBM E-score” value was 0.0488.
For CGCTTGAG, the “PBM E-score” value was -0.0135.
For ACAGTTCG, the “PBM E-score” value was 0.103.
CATGCAAG was tested, and the “PBM E-score” value was 0.088.
In the case of TCGCACGA, the “PBM E-score” value is reported as -0.00406.
GCCCCCAA was tested, and the “PBM E-score” value was -0.331.
With GCAACGAA the “PBM E-score” value was 0.187.
In the case of GGAACAAA, the “PBM E-score” value is reported as 0.263.
